# Measurements published in ChEMBL document CHEMBL4513146, “CO-ADD screening of Karazin Kharkiv National University (Ukraine) compounds”.
# Results with a measured potency or affinity are listed apart.
# Key:
# Staphylococcus aureus = details: Concentration 32 ug.mL-1;; ASSAY_TEST Inhibition of Bacterial Growth; detection method Absorption (OD600); MEDIA CAMHB; plate type 384well; NBS; CORNING #3640; time 18 hr
# Escherichia coli = details: Concentration 32 ug.mL-1;; ASSAY_TEST Inhibition of Bacterial Growth; detection method Absorption (OD600); MEDIA CAMHB; plate type 384well; NBS; CORNING #3640; time 18 hr
Structure (SMILES),Inhibition (Staphylococcus aureus),Inhibition (Escherichia coli)
Cc1ccc(CN(c2ccc(C(C)C)cc2)S(=O)(=O)c2cccn3cnnc23)cc1,21.94%,4.59%
O=c1n(Cc2cccc(C(F)(F)F)c2)nc2ccc(S(=O)(=O)N3CCCC3)cn12,14.07%,-1.1%
CCOc1ccc(NC(=O)Cn2nc3ccc(-c4ccccc4)nn3c2=O)cc1,5.36%,-5.9%
CCCCc1ccc(NC(=O)Cn2c(=O)c3nnc(CCC)n3c3ccccc32)cc1,2.94%,-1.42%
COc1cccc(-n2ccn3c(SCC(=O)Nc4ccccc4Cl)nnc3c2=O)c1,11.46%,-4.64%
COc1ccccc1-n1ccn2c(SCc3cccc(F)c3)nnc2c1=O,11.17%,-7.27%
O=C(Cn1nc2ccc(-c3ccc(Cl)cc3)nn2c1=O)Nc1ccccc1,-4.65%,-11.42%
O=C(Cn1nc2ccc(-c3ccccc3)nn2c1=O)N1CCN(c2ccc(F)cc2)CC1,10.02%,-0.36%
O=c1n(Cc2cccc(C(F)(F)F)c2)nc2ccc(S(=O)(=O)N3CCCCC3)cn12,14.29%,0.28%
Cc1ccc(Sc2nccn3c(=O)n(CC(=O)Nc4c(C)cc(C)cc4C)nc23)c(C)c1,17.35%,1.82%
COc1ccc(NC(=O)Cn2nc3c(Oc4cccc(F)c4)nccn3c2=O)cc1,-3.6%,-10.71%
Cc1nnc2ccc(S(=O)(=O)N(Cc3ccc(Cl)cc3)c3cccc(F)c3)cn12,2.65%,-4.46%
